PubChem BioAssay AID1159580 (chemical genetic matrix, 2015)
Where “and” joins values, the source holds several entries; their conditions need not be identical. Identical values can stand only once. About 2,000 (36%) of roughly 5,500 compounds were called active. Another 18% or so got no clear call; they are omitted. No stated cut-off is given here; in the data, active means normalized growth mostly below about 0.91 (no sharp cut-off); inconclusive means no clear call, values can overlap the other calls; inactive means mostly above about 0.92. The list shows a part of the results.

Test: chemical genetic growth profiling, strain panel (AID 1159580);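 further: tested at 20 µM; growth read once vehicle control cultures reached saturation at 30 °C; 1 = growth at the plate median or of vehicle wells; lower values mean less growth of the strain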
Conditions: growth OD

Measured: normalized growth

NC(N)=NCCCCN=C(N)N
inactive: S. cerevisiae deletion strains, locus YKL009W, strain mrt4, hits give low values 1 | S. cerevisiae deletion strains, locus YKL068W, hits give low values 0.988 | S. cerevisiae deletion strains, locus YKL085W, strain MDH1 (second series), hits give low values 1.03 | S. cerevisiae deletion strains, locus YKL085W, strain MDH1, hits give low values 1.03 | S. cerevisiae deletion strains, locus YKL160W, strain elf1, hits give low values 1.02 | S. cerevisiae deletion strains, locus YKL190W, strain CNB1, hits give low values 0.985 | S. cerevisiae deletion strains, locus YKR001C, strain vps1, hits give low values 1.01 | S. cerevisiae deletion strains, locus YKR026C, strain gcn3, hits give low values 0.995 | S. cerevisiae deletion strains, locus YKR091W, strain srl3, hits give low values 1 | S. cerevisiae deletion strains, locus YLL001W, strain dnm1, hits give low values 1.01 | S. cerevisiae deletion strains, locus YLL026W, hits give low values 1.01 | S. cerevisiae deletion strains, locus YLL041C, strain sdh2, hits give low values 0.986 | S. cerevisiae deletion strains, locus YLR027C, strain aat2, hits give low values 1 | S. cerevisiae deletion strains, locus YLR039C, strain RIC1, hits give low values 0.99 | S. cerevisiae deletion strains, locus YLR058C, strain SHM2, hits give low values 0.972 | S. cerevisiae deletion strains, locus YLR102C, strain apc9, hits give low values 0.993 | S. cerevisiae deletion strains, locus YLR113W, strain HOG1, hits give low values 0.97 | S. cerevisiae deletion strains, locus YLR221C, strain rsa3, hits give low values 1.04 | S. cerevisiae deletion strains, locus YLR258W, strain gsy2, hits give low values 1.01 | S. cerevisiae deletion strains, locus YLR262C, strain YPT6 (second series), hits give low values 1.02 | S. cerevisiae deletion strains, locus YLR262C, strain YPT6, hits give low values 0.963 | S. cerevisiae deletion strains, locus YLR268W, strain sec22, hits give low values 0.978 | S. cerevisiae deletion strains, locus YLR320W, strain mms22, hits give low values 1.05 | S. cerevisiae deletion strains, locus YLR330W, strain CHS5, hits give low values 0.993 | S. cerevisiae deletion strains, locus YLR342W, strain FKS1 (second series), hits give low values 1.03 | S. cerevisiae deletion strains, locus YLR342W, strain FKS1, hits give low values 0.993 | S. cerevisiae deletion strains, locus YLR357W, strain rsc2, hits give low values 0.998 | S. cerevisiae deletion strains, locus YLR370C, strain arc18, hits give low values 0.991 | S. cerevisiae deletion strains, locus YLR371W, strain rom2, hits give low values 0.95 | S. cerevisiae deletion strains, locus YLR384C, strain iki3, hits give low values 0.997 | S. cerevisiae deletion strains, locus YLR418C, strain cdc73, hits give low values 0.971 | S. cerevisiae deletion strains, locus YML016C, strain PPZ1, hits give low values 0.992 | S. cerevisiae deletion strains, locus YML032C, strain rad52, hits give low values 1.01 | S. cerevisiae deletion strains, locus YML120C, strain ndi1, hits give low values 0.998 | S. cerevisiae deletion strains, locus YML124C, strain tub3, hits give low values 0.997 | S. cerevisiae deletion strains, locus YMR058W, strain fet3, hits give low values 0.998 | S. cerevisiae deletion strains, locus YMR078C, strain ctf18, hits give low values 0.992 | S. cerevisiae deletion strains, locus YMR125W, strain sto1, hits give low values 0.963 | S. cerevisiae deletion strains, locus YMR129W, hits give low values 1 | S. cerevisiae deletion strains, locus YMR205C, strain PFK2, hits give low values 1.03 | S. cerevisiae deletion strains, locus YMR223W, strain ubp8, hits give low values 1.01 | S. cerevisiae deletion strains, locus YMR231W, strain pep5, hits give low values 0.993 | S. cerevisiae deletion strains, locus YMR263W, strain SAP30, hits give low values 0.953 and 0.994 | S. cerevisiae deletion strains, locus YMR307W, strain GAS1, hits give low values 1.06 and 0.991 | S. cerevisiae deletion strains, locus YNL067W, strain RPL9B, hits give low values 0.972 | S. cerevisiae deletion strains, locus YNL071W, strain lat1, hits give low values 0.991 | S. cerevisiae deletion strains, locus YNL128W, strain TEP1, hits give low values 0.92 and 0.999 | S. cerevisiae deletion strains, locus YNL153C, strain GIM3, hits give low values 0.978 | S. cerevisiae deletion strains, locus YNL175C, strain NOP13, hits give low values 1.01 | S. cerevisiae deletion strains, locus YNL183C, strain NPR1, hits give low values 0.92 | S. cerevisiae deletion strains, locus YNL197C, strain WHI3, hits give low values 1.02 | S. cerevisiae deletion strains, locus YNL209W, strain ssb2, hits give low values 1.01 | S. cerevisiae deletion strains, locus YNL224C, strain SQS1, hits give low values 1.01 | S. cerevisiae deletion strains, locus YNL233W, strain BNI4, hits give low values 0.979 | S. cerevisiae deletion strains, locus YNL248C, strain rpa49, hits give low values 0.967 | S. cerevisiae deletion strains, locus YNL250W, strain rad50, hits give low values 0.98 | S. cerevisiae deletion strains, locus YNL271C, strain bni1, hits give low values 0.994 | S. cerevisiae deletion strains, locus YNL298W, strain CLA4, hits give low values 0.994 | S. cerevisiae deletion strains, locus YNL307C, strain MCK1, hits give low values 1.01 | S. cerevisiae deletion strains, locus YNL322C, strain KRE1 (second series), hits give low values 1 | S. cerevisiae deletion strains, locus YNL322C, strain KRE1, hits give low values 0.977 | S. cerevisiae deletion strains, locus YNR049C, strain mso1, hits give low values 0.997 | S. cerevisiae deletion strains, locus YNR052C, strain pop2, hits give low values 0.997 | S. cerevisiae deletion strains, locus YOL006C, strain TOP1, hits give low values 0.957 | S. cerevisiae deletion strains, locus YOL012C, strain htz1 0.788 | S. cerevisiae deletion strains, locus YOL147C, strain pex11, hits give low values 0.993 | S. cerevisiae deletion strains, locus YOR001W, strain rrp6, hits give low values 0.97 | S. cerevisiae deletion strains, locus YOR061W, strain CKA2, hits give low values 0.955 | S. cerevisiae deletion strains, locus YOR069W, strain VPS5, hits give low values 0.999 | S. cerevisiae deletion strains, locus YOR070C, strain gyp1, hits give low values 1.02 | S. cerevisiae deletion strains, locus YOR080W, strain dia2, hits give low values 1.01 | S. cerevisiae deletion strains, locus YOR083W, strain WHI5 (second series), hits give low values 0.988 | S. cerevisiae deletion strains, locus YOR083W, strain WHI5, hits give low values 1.04 | S. cerevisiae deletion strains, locus YOR106W, strain vam3, hits give low values 1.03 | S. cerevisiae deletion strains, locus YOR136W, strain idh2, hits give low values 0.997 | S. cerevisiae deletion strains, locus YOR144C, strain elg1, hits give low values 0.999 | S. cerevisiae deletion strains, locus YOR184W, strain ser1, hits give low values 1.03 | S. cerevisiae deletion strains, locus YOR231W, strain MKK1, hits give low values 0.968 | S. cerevisiae deletion strains, locus YOR265W, strain rbl2, hits give low values 1.01 | S. cerevisiae deletion strains, locus YOR270C, strain vph1, hits give low values 0.991 | S. cerevisiae deletion strains, locus YOR290C, strain snf2, hits give low values 0.968 | S. cerevisiae deletion strains, locus YOR316C, strain cot1, hits give low values 0.988 | S. cerevisiae deletion strains, locus YPL051W, strain arl3, hits give low values 1.04 | S. cerevisiae deletion strains, locus YPL055C, strain LGE1, hits give low values 0.95 and 0.989 | S. cerevisiae deletion strains, locus YPL078C, strain atp4, hits give low values 1.01 | S. cerevisiae deletion strains, locus YPL106C, strain sse1, hits give low values 1.01 | S. cerevisiae deletion strains, locus YPL240C, strain hsp82, hits give low values 1.01 | S. cerevisiae deletion strains, locus YPL241C, strain CIN2, hits give low values 0.988 and 0.994 | S. cerevisiae deletion strains, locus YPL256C, strain CLN2, hits give low values 0.979 | S. cerevisiae deletion strains, locus YPR119W, strain clb2, hits give low values 1 | S. cerevisiae deletion strains, locus YPR141C, strain kar3, hits give low values 0.975 | S. cerevisiae deletion strains, locus YPR163C, strain tif3, hits give low values 1 | S. cerevisiae deletion strains, locus YPR167C, strain met16, hits give low values 0.988 | S. cerevisiae deletion strains, strain wtn01, hits give low values 0.983 | S. cerevisiae strains, strain wild type, hits give low values 0.998
